Experimental data as given in PMC12136788.
Numbering of substitutions follows the chain as printed. Over roughly 24,000 sequences, “enrichment r” has its median near 0.99; the highest 2% begin near 3.7. Shown is part of a subset that was picked to be rich in the highest values.

T1: UNK ZnF1-3 (human, UniProt Q9C0B0 31-174)
T1 sequence: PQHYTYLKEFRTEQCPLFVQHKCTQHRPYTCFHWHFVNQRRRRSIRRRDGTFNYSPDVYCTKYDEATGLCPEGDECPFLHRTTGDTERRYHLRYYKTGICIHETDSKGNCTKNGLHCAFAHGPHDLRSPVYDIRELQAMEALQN

B1: chr19:16212804:16212805:+_ENSG00000167460_ENST00000300933|hu_hu|motif|central (ssRNA)
RNA: GGGAGUUCUACAGUCCGACGAUCAGGAAAUAUGCAAAAGAACAUCACAUCAAGGAUCAAUUAAUUACCAUCUAUUAAUUACGGUAUGUGGGUAAUUAUGACUAUUUCCCAAGCAUUCUACGUUGACUGCUUGAGAAGAUGUUUCAACAGAGGAUUGAGCAUCA
B2: chr1:201104638:201104639:-_ENSG00000116857_ENST00000367334|hu_hu|FALSE|FALSE (ssRNA)
RNA: GGGAGUUCUACAGUCCGACGAUCAGAGAUCAGAGACCACAUCCCUCUUCCCUAAUCAAAAUAGCCAAGUACAACAUUUCUAAAGUUAGGGAGAAGGAGGAAAAAUGCCACAGGCUUUUAAAGGGAAGACUGGAACCGAGGGAACAACAGAGGAUUGAGCAUCA
B3: chr7:155493584:155493585:+_ENSG00000184863_ENST00000401878|hu_mus|FALSE|FALSE (ssRNA)
RNA: GGGAGUUCUACAGUCCGACGAUCAGAAAGUUCCAAAGUUUCUGGAAUGUUCCUUCUCUCUCUAGUUACAUCUGAAAGCCUAAUAAUUGUUCCUUCUUUCCUUUCAGUUUUAAAACGUAAUCGUCCAGAUUCUUCAUCAUCAUCCAACAGAGGAUUGAGCAUCA
B4: chr1:36770067:36770068:+_ENSG00000054118_ENST00000354618|hu_hu|FALSE|FALSE (ssRNA)
RNA: GGGAGUUCUACAGUCCGACGAUCUCUUUCAAGAAUCAAAGUUUCCCAAAUUAAAUGUUUCUAAUAUUACUACAUAUGCCUAAAAAAAGAAAAAAAAAAAAAAAAAGGAGGGGGCUUUUAAAAUCAGGACAGGGGAAAAGAGAUCAACAGAGGAUUGAGCAUCA
B5: chr1:36770067:36770068:+_ENSG00000054118_ENST00000354618|hu_mus|FALSE|FALSE (ssRNA)
RNA: GGGAGUUCUACAGUCCGACGAUCUUAAGAGUCAAAGUUGCCCAAAUUAAAAUCUUUACACUAAUAUUACUAUAUAUCCCCUAAAAAGAAGAAAAAGAAAAAAGGAUUUCUUAAUAAAACUCAGGACAGGAAGAGACUGAAAACCAACAGAGGAUUGAGCAUCA
B6: chr1:36770067:36770068:+_ENSG00000054118_ENST00000354618|hu_hu|motif|central (ssRNA)
RNA: B4 RNA with U80G, A81G
B7: chr1:59925254:59925255:+_ENSMUSG00000067336_ENSMUST00000087435|mus_hu|FALSE|FALSE (ssRNA)
RNA: GGGAGUUCUACAGUCCGACGAUCAUCUUGUUCUGAACAUGGAUUGCUGUUGUUGUUAUUGGAAUUAGUUCGGCCACCUUCUAGUGGCCGUUCCCUCCUGUCCACAAGACGAUCCAGAACACCUUCAUCAUGGCCAGCUUGUUGCAACAGAGGAUUGAGCAUCA
B8: chr4:101271765:101271766:+_ENSMUSG00000028528_ENSMUST00000094953|mus_mus|motif|central (ssRNA)
RNA: GGGAGUUCUACAGUCCGACGAUCAGACUUGGGUGACAAGUUGUAUACUGUGUAGUGGUCAAGAUGUCUGGAAUCCAAAAAGCGGCGGAUGUCAUCAACCUGAUUCCUGAAUCCUAUGUCAACACUAUCCACAGGAAAGGACAUCAACAGAGGAUUGAGCAUCA
B9: 5953805_5956048_782_CDS_ENSMUSG00000024833_ENSMUST00000025752|mouse|control|control (ssRNA)
RNA: GGGAGUUCUACAGUCCGACGAUCCAAGCCCUGUGCGGAGCCAAAGGUGGUCACCACUUCUCCCCGGUUGGUUCUGGAGGUGUAUUUCUGGGAGGGGGUAGCACUCGGGGAGAAACUUGACGGUGAGAGAAGCUGACGUGGGCUCAACAGAGGAUUGAGCAUCA
B10: chr2:39278355:39278356:-_ENSG00000115904_ENST00000402219|hu_mus|motif|central (ssRNA)
RNA: GGGAGUUCUACAGUCCGACGAUCACAGCUUCCUACUAAUGGGUGGGGACUGCCUUCAUCUGUCAUUUCUACAGUAUCUUCGGUAUGGCCCAGUAACUUUACACUAAGUUCAUGUAUAUCUACUAUACGACUGAAUAUGUUUUCCAACAGAGGAUUGAGCAUCA
B11: chr17:27717376:27717377:-_ENSMUSG00000024213_ENSMUST00000025050|mus_mus|FALSE|FALSE (ssRNA)
RNA: GGGAGUUCUACAGUCCGACGAUCCACAGGACAGAUUUUUAGAAAGUUUCAUCGCACAUGGGUGUCUUUUAAUGAAAAAAAAAAAAAAAAUUCAGAGGAAAUAUCUGGCCAGGCCGGGACGAGACAAAUGGGAGUGCUUCGGAACAACAGAGGAUUGAGCAUCA
B12: chr14:49642940:49642941:-_ENSMUSG00000061244_ENSMUST00000162175|mus_mus|FALSE|FALSE (ssRNA)
RNA: GGGAGUUCUACAGUCCGACGAUCUAAAGCAUAAUCAAUAUGCUCAAUACAUAAAAAUUCCACAAGAAUGGUAAAAAUUCUAAAGGCAUUCCUUGGUAAAUCAGAAGGAUCAGAAAGCCUAUGACAUCUUUCAAAGGCUUGUUUCAACAGAGGAUUGAGCAUCA
B13: chr16:28827448:28827449:-_ENSMUSG00000051065_ENSMUST00000100023|mus_hu|FALSE|FALSE (ssRNA)
RNA: GGGAGUUCUACAGUCCGACGAUCAAAUAUCAGUAGUGGUGAAAGCUCAUAAGAAAAAAGACAAAAACAAAAUAAUAAAAAUAAUAGGAUAGAAUCGUUAAGCAUCAGAAAGAGAUUUGUUUCCCCAUACCCAUGAACAAAUUUCAACAGAGGAUUGAGCAUCA
B14: chr1:66485854:66485855:+_ENSMUSG00000015222_ENSMUST00000077355|mus_mus|FALSE|FALSE (ssRNA)
RNA: GGGAGUUCUACAGUCCGACGAUCCCUUUCAGAAUGUAUUGGAUAGCCUUCAGGCACAUGAAAGGUAAAAAUGCAAUUUAAAAAAUAAUAAUAAUACUCCAUGCAAAACAGAGCAGAGCGAAAAUAAUUGUCCGAUUGUAUCCACAACAGAGGAUUGAGCAUCA
B15: chrX:45232703:45232704:-_ENSMUSG00000031099_ENSMUST00000088973|mus_hu|FALSE|FALSE (ssRNA)
RNA: GGGAGUUCUACAGUCCGACGAUCAGAUGGGACCCAUCGUUUAAAUUCAUUCAUCCAGUUGUGUAAAGUAGACUUUGGAACUAAAACCAUGUGAGGUCCAGGAAUAUUUCGGUAGUGUUUCAGGUAACCAAGCAAAGCAAUUGUCAACAGAGGAUUGAGCAUCA
B16: 24503659_24515395_812_3pUTR_ENSG00000112294_ENST00000357578|human|control|control (ssRNA)
RNA: GGGAGUUCUACAGUCCGACGAUCGCUCAGCCAGGGCCAGGGCGGAGAAGGGCGUGUCUUCGGCAGGCUUCACCACGACAGUACAGCCGGCUGCCAGGGCGGCCCCCACCUUCCGGGUGAUCAUGGCACUGGGGAAAUUCCACGCAACAGAGGAUUGAGCAUCA
B17: chr1:40083102:40083103:+_ENSMUSG00000026074_ENSMUST00000163854|mus_hu|FALSE|FALSE (ssRNA)
RNA: GGGAGUUCUACAGUCCGACGAUCCAUGAAACAAAUUCUUUCUCAAGACAUUUAUUACAAAUGUCAUGAAUAUAUUCAUAAAGUAAAAUUGGUUUAAAAAAACAGAGAACAAGAGAGCAAGUGAGAAAACGAGAAAAGCCAGGACAACAGAGGAUUGAGCAUCA
B18: chr4:62795864:62795865:+_ENSMUSG00000028358_ENSMUST00000107415|mus_mus|FALSE|FALSE (ssRNA)
RNA: GGGAGUUCUACAGUCCGACGAUCGCCUCCCAGAAAUCACAUGUGAAAAGAAACCGAGUCCCCCAUAAGAUAAAAAAUUUGCUAAAGUAUUGUGAAAAAUGACGACAACAACAACAACAAAAUUGAGUGGAGAGUCAGCUAUGUCAACAGAGGAUUGAGCAUCA
B19: chr2:192256868:192256869:+_ENSG00000128641_ENST00000304164|hu_hu|FALSE|FALSE (ssRNA)
RNA: GGGAGUUCUACAGUCCGACGAUCUGGGUUUCGGAUGAAUAUCUUUGAUCUACCAAAGGAGUAUUCUUCCACGGGAAUUUCUAAUUCAUUAAAUAGGACCUCCACACCAGACCUGGCUGGUCCUUUCCAAUGAGGCCAUGUUUGCAACAGAGGAUUGAGCAUCA
B20: chr19:15271055:15271056:-_ENSG00000074181_ENST00000263388|hu_hu|motif|central (ssRNA)
RNA: GGGAGUUCUACAGUCCGACGAUCCAUAUAUAUAUUUUGUAAAAAAUAAUAAUAAUAAGUUUGUUUAAAUGAAUUUGUUUCGGUACAAAAUGUAAAAAAAAAAAGAAAAAUAAAAAUAAUAAUAAUUCAUUCAUGUCAGAGUGUCAACAGAGGAUUGAGCAUCA
B21: 1087333_1088580_755_CDS_ENSG00000067064_ENST00000381344|human|control|control (ssRNA)
RNA: GGGAGUUCUACAGUCCGACGAUCUACAUUCUUCCUCACCAACAAAAUGUAAUCAAUUUCAUGUUCACCCCAGAUACCAUCAGACUGAGCUUUGUAGUGAAUUCGUGUUAAAUAAUUAAUUUCUUCUGGAGGAACCUCUUCCAACAACAGAGGAUUGAGCAUCA
B22: 113942580_113943501_80_5pUTR_ENSG00000119927_ENST00000348367|human|control|control (ssRNA)
RNA: GGGAGUUCUACAGUCCGACGAUCAUAAAACUUCAGGACUCAGCUAUCAGUUUCGGGUGCAGAAUGUCCAUACAACAGGGGAGCCGCUGCUGCCCUAGCAGCUCCAGCUUCGGCUGCUGCAGAAGCCCGCACUUCCAGUCCCGGCAACAGAGGAUUGAGCAUCA

target: T1, UNK ZnF1-3; test: nsRBNS (natural sequence RNA bind-n-seq); RBNS binding buffer (assumed for nsRBNS): 25 mM Tris pH 7.5, 150 mM KCl, 3 mM MgCl2, 0.01% Triton X-100, 500 ug/ml BSA, 20 U/ml SUPERase-In, 4 C; UNK is unkempt and MSI1 is Musashi-1; names of the RNAs are library labels; protein concentration not given here; high values mean tight binding

Binder | binding signal [enrichment R]
B1 | 0.67
B2 | 2.05
B3 | 0.81
B4 | 4.92
B5 | 2.39
B6 | 3.96
B7 | 0.391
B8 | 0.93
B9 | 1.38
B10 | 0.721
B11 | 4.44
B12 | 0.307
B13 | 8.38
B14 | 5.46
B15 | 1.15
B16 | 1.27
B17 | 2.12
B18 | 3.53
B19 | 0.529
B20 | 11.2
B21 | 3.42
B22 | 1.22
